# Data reported in the supplement of paper PMC11417369.
# ± gives the standard deviation of the averaged measurements. In all, about 25,000 sequences were measured (“ln(normalized median fluorescence intensity)”: median about 8.6, highest 2% from about 10 on). Many of the other results were omitted from the sample, so the highest values are more common in it than they were.
# Tested on: PfAP2-EXP AP2 domain (GST-tagged)
# Assay: gcPBM binding intensity (ln(normalized median fluorescence intensity)); higher = stronger DNA binding
# Summary of the method: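 An Agilent 4 × 180k array of primer-extended double-stranded 36-bp intergenic genomic probes, with negative controls, was incubated for 1 h with GST-tagged P. falciparum DNA-binding domains expressed in E. coli. Alexa488 anti-GST antibody detected bound protein, scanned at 488 nm. Binding intensity is the highest Masliner-normalised natural-log median intensity across replicate spots of either probe orientation.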
row,Sequence,gcPBM binding intensity (ln)
1,TTTTTTTTTTCTCCTGCATGCAGCATTTATATATTA [TGCATGCA_site390],10.3 ± 0.13
2,TTATTCATACAATATCGTACATATATATATATATAT [XGTACX_site1185],10.2 ± 0.33
3,TTCTATATATTTGGAAGTACATTATATTTATTTTTT [XGTACX_site3172],8.44 ± 0.33
4,TCTGTGTTTTTGGGTACACACAAATAGCTTGTATAT [CACACA_site4002],8.72 ± 0.19
5,AAAATATATTAAGGCACACACATACAGATATATATA [CACACA_site5951],8.9 ± 0.37
6,TTATAAAAAAAAAAAAAAAATATATATATATATATA [XGTACX_negctrl_site592],10.3 ± 0.13
7,AAAAAAAAAAAAAATTCACACACATATAAAAAATTA [CACACA_site8140],8.31 ± 0.47
8,AAAAAAAACAGACACACACACACATATACATACATA [CACACA_site2665],8.41 ± 0.38
9,TTTATAAAAATGAACACACACATATAAATATAAATA [CACACA_site7607],8.65 ± 0.44
10,ATATATATATATGTATGTACATATTTTTTTTAACAC [XGTACX_site8475],9.93 ± 0.4
11,AAATTGGTTCATCAATGTACATGTAAAATAAATCAA [XGTACX_site4795],8.88 ± 0.46
12,GAAATTATGTAAAAAAGTACTAACATACATATATAT [XGTACX_site1794],8.61 ± 0.32
13,ATATTTTTTTTCTACACACATACAAATATATATTAT [CACACA_site2359],8.97 ± 0.46
14,ATAAATATATTTAAATGTACATAATATATATATATA [XGTACX_site5137],9.96 ± 0.18
15,AATAAAAAACATGAAAGTACTTTAAAAAAGGTAATA [XGTACX_site1897],8.9 ± 0.45
16,TATTACATTGTTGAATGTACTCATTTAAAATTTATA [XGTACX_site7987],8.34 ± 0.38
17,AAAAAAAAAAAAAACACACACACACCCAAATATATA [CACACA_site1169],8.71 ± 0.3
18,TTGTAATTCATTCAAATATAAAATAAATAAATATGA [CACACA_negctrl_site349],8.28 ± 0.34
19,TGCTTATCCATTTCTACACACAAAAAAAAAAAAAAA [CACACA_site37],8.28 ± 0.28
20,TAAAAAATAAGATATACACACATATATTTATTTATA [CACACA_site7158],8.09 ± 0.52
21,TATTTTGTATTCATTTGTCACATATAATAGATAGGA [TGCATGCA_negctrl_site9],8.69 ± 0.32
22,ATATATATATATATAGTGCAAATAAAAAATAGACAA [GTGCAC_site9796],10.2 ± 0.3
23,TCAATTTTACTTGTTTGTACATAAAATAATAAGGTT [XGTACX_site3732],8.44 ± 0.47

row,Sequence,gcPBM binding intensity (ln)
1,AAAAAAAAATTAAAAACACACATATAAATAAATATA [CACACA_site6845],8.48 ± 0.48
2,ATTTAAAAAAAAAAAAAAAAAAAAAAAAAAAGAAAA [CACACA_negctrl_site722],8.01 ± 0.43
3,TATATATATATTTATACACACACATATATTTATATA [CACACA_site8054],9.47 ± 0.071
4,TAAATAATATCTATCACACACGCATATATACATATA [CACACA_site2622],8.32 ± 0.44
5,GCACATCTATATGAAACACACATGGAAACATCTCTT [CACACA_site7793],8.47 ± 0.35
6,TATATATATATATATTGTACACATACATGTAGTTTT [XGTACX_site4848],10.2 ± 0.29
7,TTTTATTAATATTGCATGCACACTATATAATAATTG [CACACA_site1049],10.02 ± 0.064
8,ATATATAATATAATATGTACATATAATCAATCCTGT [XGTACX_site8694],8.48 ± 0.28
9,GCATCCCTTTTTATGTGTACATACAAAGGCAATTAC [XGTACX_site6977],8.86 ± 0.33
10,ATTTCTTCTTTTTTTGTGAAACTGGAATATATATAT [XGTACX_negctrl_site527],9.17 ± 0.057
11,AATTTCTATTTTGTGAGTACATACTCCTATTATATA [XGTACX_site3210],8.78 ± 0.26
12,AAAGGATACAGACACACACACACATATATATATATA [CACACA_site906],10.1 ± 0.4
13,ATATATTTTATTCCTATATATATATATATATATATA [GTGCAC_negctrl_site556],10.2 ± 0.49
14,GTATATATTTTGTATTCATTTGTCACATATAATAGA [CACACA_negctrl_site506],8.69 ± 0.5
15,TTAACATATTTGTTAGTGCATTTTGATATTACACAT [GTGCAC_site9978],8.6 ± 0.33
16,CATACAGACGAACACACACACATATAAATATAAATA [CACACA_site6443],8.74 ± 0.55
17,GATGTGATGTATTTGGTATTTTTCGATGTTGGTAGG [CACACA_negctrl_site355],8.79 ± 0.73
18,TACTTACACTGTTTTTGTACTTATTTCCCTTTTATT [XGTACX_site2158],9.12 ± 0.6
19,GTTATAAATGCATATACACACATACGTACATACATA [CACACA_site7655],8.79 ± 0.23
20,ATACGATTGAAACATTGTACATGAATATAAAAAAAT [XGTACX_site5704],8.88 ± 0.47
21,GCCATTAATTTATACACACACATTATGATTTTTTAT [CACACA_site754],8.86 ± 0.28
22,TTTATACTTTCAAAATGTACATATATATATATATAT [XGTACX_site6241],10.2 ± 0.24
